# Where “and” joins values, the source holds several entries; their conditions need not be identical. Equal entries are not always repeated. Out of some 6,400 compounds screened, about 610 (9.5%) were called active. Rule as the data show it: active = activity change below about -70%; inconclusive = no clear call, values can overlap the other calls; inactive = above that. For the sample, actives were picked, then their nearest neighbours and some compounds at random. Some structures have more than one record in an assay (separate samples or runs), and their calls can disagree.
# Experiment: T. gondii ME49Luc in HeLa cells, luciferase assay, 72 h, no IFN-y (AID 1259421)
# Details: stronger effect = lower value, concentration not given here
row,SMILES,"activity change, negative = inhibition"
1,CC(C)(S)C(=O)N[C@@H](CS)C(=O)O,-3.42% (inactive)
2,Cc1ccc(NC(=O)c2ccc(CN3CCN(C)CC3)cc2)cc1Nc1nccc(-c2cccnc2)n1,3.71% (inactive) and 10.8% (inactive) and -1.32% (inactive)
3,CO[C@@H]1[C@@H](O[C@@H]2O[C@H](C)[C@@H](O[C@H]3C[C@@](C)(OC(=O)CC(C)C)[C@@H](O)[C@H](C)O3)[C@H](N(C)C)[C@H]2O)[C@@H](CC=O)C[C@@H](C)[C@@H](O)/C=C/C=C/C[C@@H](C)OC(=O)C[C@H]1OC(C)=O,-10.6% (inactive)
4,CCCCCCCCCCCCCCOS(=O)(=O)O,8.96% (inactive)
5,C[C@H]1CC[C@@]2(OC1)O[C@H]1C[C@H]3[C@@H]4CC[C@@H]5C[C@@H](O)CC[C@]5(C)[C@H]4CC[C@]3(C)[C@H]1[C@@H]2C,10.8% (inactive)
6,Cc1cc(OCCN2CCOCC2)nn1-c1ccc2ccccc2c1,13.6% (inactive)
7,C=C1CC[C@H](O)C/C1=C/C=C1\CCC[C@]2(C)[C@@H]([C@H](C)CCCC(C)C)CC[C@@H]12,-78.3% (active)
8,O=C(O)c1cc(=O)c2ccccc2o1,5.57% (inactive) and 14.8% (inactive)
9,CCc1c(Cl)c(O)c(Cl)c(O)c1C(=O)O[C@H]1[C@H](O)[C@H](OC)[C@H](OCC2=C/C=C/C[C@H](O)/C(C)=C\[C@H](CC)[C@H](O[C@@H]3OC(C)(C)[C@@H](OC(=O)C(C)C)[C@H](O)[C@H]3O)/C(C)=C\C(C)=C\C[C@H]([C@@H](C)O)OC2=O)O[C@@H]1C,16.6% (inactive)
10,OC[C@H]1O[C@@H](n2cnc3c(NC4CCCC4)ncnc32)[C@H](O)[C@@H]1O,13.5% (inactive)
11,Cc1ccc(O)c(N=Nc2ccccc2)n1,8.22% (inactive) and 3.77% (inactive)
12,NC1CCN(c2c(F)cc3c(=O)c(C(=O)O)cn(C4CC4)c3c2Cl)C1 (stereo not given),-79.3% (active)
13,CC[C@@H](C(=O)[C@@H](C)[C@@H](O)[C@H](C)[C@@H]1O[C@@H]([C@@H](CC)C(=O)O)CC[C@@H]1C)[C@H]1O[C@]2(C=C[C@@H](O)[C@]3(CC[C@@](C)(C4CC[C@](O)(CC)[C@H](C)O4)O3)O2)[C@H](C)C[C@@H]1C (stereo not given in full),-83.1% (active)
14,COc1cc2nccc(Oc3ccc(NC(=O)Nc4ccc(F)cc4F)c(F)c3)c2cc1OC,-38.1% (inactive)
15,C/C(=C(/CCOC(=O)C(C)C)SS/C(CCOC(=O)C(C)C)=C(\C)N(C=O)Cc1cnc(C)nc1N)N(C=O)Cc1cnc(C)nc1N,-5.95% (inactive)
16,Nc1nc(NCCc2ccc(O)cc2)nc2nc(-c3ccco3)nn12,-78.9% (active) and -90.1% (active)
17,CCOC(=O)C1=C(C)NC(C)=C(C(=O)OC)C1c1cccc([N+](=O)[O-])c1 (stereo not given),3.95% (inactive) and 4.34% (inactive)
18,N[C@@H](CSCC(=O)O)C(=O)O,14.1% (inactive)
19,CCCCc1oc2ccc(NS(C)(=O)=O)cc2c1C(=O)c1ccc(OCCCN(CCCC)CCCC)cc1,-83.6% (active)
20,Cc1c(CN2CCN(C(=O)[C@H](C)O)CC2)sc2c(N3CCOCC3)nc(-c3cnc(N)nc3)nc12,-21.6% (inactive)
21,CC1O[C@@H](Oc2c(-c3ccc(O)c(O)c3)oc3cc(O)cc(O)c3c2=O)[C@H](O)[C@H](O)[C@H]1O (stereo not given in full),5.62% (inactive)
22,NC(=O)C1CSSCCC(=O)NC(CCCCN=C(N)N)C(=O)NCC(=O)NC(CC(=O)O)C(=O)NC(Cc2c[nH]c3ccccc23)C(=O)N2CCCC2C(=O)N1 (stereo not given),1.76% (inactive)
23,Cn1c(=O)c2c(ncn2CCOC(=O)C(C)(C)Oc2ccc(Cl)cc2)n(C)c1=O,7.49% (inactive)
24,CCC(C(=O)O)c1ccc(N2Cc3ccccc3C2=O)cc1 (stereo not given),122% (inactive)
25,COc1ccc(CCN(C)CCc2ccc(OC)c(OC)c2)cc1OC,7.34% (inactive) and -3.3% (inactive)
26,C[C@@H]1CC2C3CCC4=CC(=O)C=C[C@]4(C)[C@@]3(F)[C@@H](O)C[C@]2(C)[C@@]1(O)C(=O)CO (stereo not given in full),-4.17% (inactive)
27,CON(C)C(=O)N1N=C(c2cc(F)ccc2F)S[C@@]1(CCCN)c1ccccc1,-53.7% (inactive)

row,SMILES,"activity change, negative = inhibition"
1,OC[C@@]1(O)OC[C@@H](O)[C@@H](O)[C@@H]1O,7.13% (inactive)
2,COc1cc(C)c2c(c1C=O)Oc1c(c(C)c(O)c3c1C(O)OC3=O)OC2=O (stereo not given),-5.42% (inactive)
3,Cc1ccc(NC(=O)c2cccc(C(C)(C)C#N)c2)cc1Nc1ccc2ncn(C)c(=O)c2c1,-3.87% (inactive)
4,OC1O[C@@H]2COC(c3ccccc3)O[C@H]2[C@H](O)[C@H]1O (stereo not given in full),36.7% (inactive)
5,CC(C)(C)C(=O)OCOC(=O)[C@@H]1N2C(=O)[C@@H](N=CN3CCCCCC3)[C@H]2SC1(C)C,2.97% (inactive)
6,O=C(Cc1ccccc1)NO,-1.4% (inactive)
7,COc1cc(N2CCC(N3CCN(C)CC3)CC2)ccc1Nc1ncc(Cl)c(Nc2ccccc2S(=O)(=O)C(C)C)n1,-84.8% (active)
8,COc1cccc(/C=N/N=C/c2cccc(OC)c2)c1,6.04% (inactive)
9,C#C[C@]1(O)CC[C@H]2[C@@H]3CCc4cc(OC)ccc4[C@H]3CC[C@@]21C,9.24% (inactive)
10,COc1cc(Br)c(Nc2nc(-c3c(C)nc4ncccn34)cs2)c(Br)c1,13.9% (inactive)
11,CCCCCCCCCCCCCCCC(=O)OC[C@H](COP(=O)(O)OCC[N+](C)(C)C)OC(=O)CCCCCCCCCCCCCCC,-5.4% (inactive)
12,CC(C)NC(=O)COc1cccc(-c2nc(Nc3ccc4[nH]ncc4c3)c3ccccc3n2)c1,-49.1% (inactive)
13,COc1cc(O)cc([C@@H]2CC(=O)c3c(O)cc(O[C@@H]4O[C@H](CO)[C@@H](O)[C@H](O)[C@H]4O[C@@H]4O[C@@H](C)[C@H](O)[C@@H](O)[C@H]4O)cc3O2)c1,4.15% (inactive)
14,O=C(c1ccc(F)cc1)C1CCN(CCCCc2ccccc2)CC1,3.6% (inactive) and 8.67% (inactive)
15,COc1ccc(Cl)cc1NC(=O)Nc1cc(C)nc2ccccc12,-81.5% (active) and -81.1% (active)
16,C[C@H]1CC2C([C@@H](O)C[C@@]3(C)C2CC[C@]3(O)C(=O)COC(=O)CCC(=O)O)[C@@]2(C)C=CC(=O)C=C12 (stereo not given in full),5.48% (inactive) and 3.76% (inactive)
17,O=C(O)c1cc(-c2ccccc2)nc2ccccc12,42.2% (inactive) and 11.3% (inactive)
18,CCc1cc2c(cc1N1CCC(N3CCOCC3)CC1)C(C)(C)c1[nH]c3cc(C#N)ccc3c1C2=O,16.2% (inactive)
19,c1ccc(CNc2ncnc3ccccc23)cc1,-3.07% (inactive)
20,CC(C)=CCC/C(C)=C/C=C/C(C)=C/C=C/C(C)=C/C=C/C=C(C)/C=C/C=C(C)/C=C/C=C(\C)CCC=C(C)C,-16.2% (inactive)
21,C#C[C@]1(O)CC[C@H]2[C@@H]3CCC4=CC(=O)CC[C@@H]4C3CC[C@@]21CC (stereo not given in full),-83.6% (active)
22,NC1CCN(c2cccc(Cl)n2)CC1,10.9% (inactive) and -8.3% (inactive)
23,Clc1ccccc1C(c1ccccc1)(c1ccccc1)n1ccnc1,-38.2% (inactive) and -91% (active)
24,CC(C)C[C@H](N[C@@H](Cc1cncn1Cc1cc(Cl)cc(Cl)c1)C(=O)O)C(=O)O,6.67% (inactive)
25,Nc1nc2c(cnn2CCc2ccccc2)c2nc(-c3ccco3)nn12,16.9% (inactive) and 59.6% (inactive)
26,CC(O)COC[C@H]1O[C@@H]2O[C@H]3[C@H](O)[C@@H](O)[C@@H](O[C@H]4[C@H](O)[C@@H](O)[C@@H](O[C@H]5[C@H](O)[C@@H](O)[C@@H](O[C@H]6[C@H](O)[C@@H](O)[C@@H](O[C@H]7[C@H](O)[C@@H](O)[C@@H](O[C@H]8[C@H](O)[C@@H](O)[C@@H](O[C@H]1[C@H](O)[C@H]2O)O[C@@H]8COCC(C)O)O[C@@H]7COCC(C)O)O[C@@H]6COCC(C)O)O[C@@H]5COCC(C)O)O[C@@H]4COCC(C)O)O[C@@H]3COCC(C)O (stereo not given in full),10.2% (inactive)
27,C#Cc1cccc(Nc2ncnc3cc(OCCOC)c(OCCO)cc23)c1,-30.3% (inactive)

row,SMILES,"activity change, negative = inhibition"
1,CCCCc1nc2ccn(CC(=O)N(C)C)c(=O)c2n1Cc1ccc(-c2ccccc2-c2nn[nH]n2)cc1,18.6% (inactive) and -0.527% (inactive)
2,CSc1ccc2c(c1)C(N1CCN(C)CC1)Cc1ccccc1S2 (stereo not given),-82.4% (active) and -87% (active) and -85.3% (active)
3,CNC(=O)c1cnn(-c2nc(N)c3ncn([C@@H]4O[C@H](CO)C(O)C4O)c3n2)c1 (stereo not given in full),7.49% (inactive)
4,CC(CCCCC(=O)Nc1ccc(C(F)(F)F)cc1)NCCc1cnc[nH]1 (stereo not given),-0.447% (inactive) and -3.16% (inactive)
5,N#CCC(=O)NN,10.7% (inactive)
6,C[C@@H]1CC[C@H]2[C@@H](C)C(O)O[C@@H]3O[C@]4(C)CC[C@@H]1[C@]32OO4 (stereo not given in full),-85.4% (active)
7,O=C1C(Cl)=C(NCCN2CCOCC2)C(=O)c2ncccc21,-78.2% (active)
8,CCC(CC)CC1(C(=O)Nc2ccccc2SC(=O)C(C)C)CCCCC1,-68.8% (inactive)
9,CN1CCN(S(=O)(=O)c2ccc(-c3cnc(N)c(C(=O)Nc4cccnc4)n3)cc2)CC1,-77.6% (active)
10,CN(Cc1cnc2nc(N)nc(N)c2n1)c1ccc(C(=O)N[C@@H](CCC(=O)O)C(=O)O)cc1,-80.9% (active) and -28.7% (inactive)
11,O=C(O)c1ccc(N2C(=O)/C(=C/c3ccc(-c4ccc([N+](=O)[O-])cc4)o3)C=C2c2ccccc2)cc1,14.9% (inactive)
12,C[C@H](Cn1cnc2c(N)ncnc21)OCP(=O)(O)O,8.95% (inactive)
13,COC(=O)C1=C(C)NC(C)=C(C(=O)OC/C=C/c2ccccc2)C1c1cccc([N+](=O)[O-])c1 (stereo not given),-14.8% (inactive)
14,CC(C)[C@](O)(c1ccc2cc(OC(F)F)c(OC(F)F)cc2c1)c1cn[nH]n1,29.6% (inactive)
15,Nc1nc2c(nc(Br)n2[C@@H]2O[C@@H]3COP(=O)(O)O[C@H]3[C@H]2O)c(=O)[nH]1,7.36% (inactive)
16,N[C@@]1(C(=O)O)CS(=O)(=O)[C@H]2[C@H](C(=O)O)[C@H]21,8.77% (inactive)
17,Nc1nccc2c1ncn2[C@@H]1O[C@H](CO)C(O)C1O (stereo not given in full),-4.71% (inactive)
18,Cl/C(=C\n1cncn1)c1ccc(Cl)cc1Cl,-11.5% (inactive)
19,CCC(CC)O[C@@H]1C=C(C(=O)O)C[C@H](N)[C@H]1NC(C)=O,3.98% (inactive)
20,Cc1ccc(/C=C2\CNC/C(=C\c3ccc(C)cc3)C2=O)cc1,-83.2% (active)
21,Cc1[nH]c(/C=C2\C(=O)Nc3ccccc32)c(C)c1CCC(=O)O,7.07% (inactive)
22,CCC1(O)CC2CN(CCc3c([nH]c4ccccc34)C(C(=O)OC)(c3cc4c(cc3OC)N(C)C3C(O)(C(=O)OC)C(C(=O)OC)C5(CC)C=CCN6CCC43C65)C2)C1 (stereo not given),-82.9% (active)
23,COC[C@H](NC(=O)c1cnc(C)s1)C(=O)N[C@@H](COC)C(=O)N[C@@H](Cc1ccccc1)C(=O)C1(C)CO1 (stereo not given in full),-88.8% (active)
24,COc1cc2c(cc1OC)C(=O)CC2,4.96% (inactive)
25,COc1ccc2[nH]c(I)c(CCNC(C)=O)c2c1,14.7% (inactive) and -1.11% (inactive)
26,COc1c(-c2coc3cc4c(cc3c2=O)CC(O)C(C)(C)O4)ccc2c1C=CC(C)(C)O2 (stereo not given),-80% (active)
